In PubChem BioAssay AID463173 (ICCB-Longwood Screening Facility, Harvard Medical School, 2010):
In all, about 52,000 compounds went through this assay and about 4,300 (8.3%) were called active. Shown is part of a subset that was picked to be rich in actives. Values without a mark were called inactive. No stated cut-off is given here; in the data, active means survival mostly below about 52% (no sharp cut-off); inactive means mostly above about 56%.

Tested on: DeltatarO mutant
Experiment: S. aureus survival, RN4220 and DeltatarO strains – OD600, teichoic acid synthesis inhibitors, primary screen (AID 463173)
Details: S. aureus RN4220 wild type/DeltatarO growth, OD600, 18 h, active compounds read low, screened at 18.75 µg/mL (by protocol)

SMILES	survival
CCN(CC)C(=O)c1sc(NC(=O)c2nc3ncccn3n2)c(C(=O)OC)c1C	137%
Cc1ccc(-c2cc(C(=O)Oc3ccc(C#N)cc3)no2)cc1C	50%
CC(=O)c1ccc(NC(=O)c2nc(-c3ccccc3)n(-c3ccc(C)cc3)n2)cc1	60%
COc1ccc(-c2nn3c(=O)cc(CN4CCN(C(=O)Nc5cc(C)ccc5C)CC4)nc3s2)cc1	99%
CCOC(=O)c1c(NC(=O)c2cc(OC)c(OC)c(OC)c2)sc2c1CCCC2	81%
COc1ccc(NC(=O)CSc2nnc(NC(=O)Nc3ccccc3)s2)c(OC)c1	47% (active)
O=C(Nc1ccc(Br)cc1)C1CCCN(S(=O)(=O)c2ccc(Br)s2)C1 (stereo unspecified)	82%
COc1ccc(S(=O)(=O)N(C(=O)c2ccncc2)c2ccc3oc(C)c(C(C)=O)c3c2)cc1	152%
COc1ccccc1N1CCN(S(=O)(=O)c2c(C)sc3ncn(CC(=O)N(C)c4ccc(C(C)C)cc4)c(=O)c23)CC1	67%
CC(=O)c1cc(-c2ccc(F)cc2)n(CCC(=O)Nc2nc3ccc(C)cc3s2)c1C	69%
O=C(Cn1cnc2c(cnn2-c2ccccc2)c1=O)c1ccccc1	55%
CCCNC(=O)N(C)c1ncnnc1NC	98%
CCOC(=O)c1ccc(N2C(=O)c3n[nH]c(-c4cccs4)c3C2c2ccc(C(C)C)cc2)cc1 (stereo unspecified)	104%
CCOc1ccc(NC(=O)N2CCC(CN3CCC(C)CC3)CC2)cc1	117%
CC(Nc1ccc(-c2nc(-c3ccccn3)no2)cc1[N+](=O)[O-])c1ccccc1 (stereo unspecified)	19% (active)
CCOc1ccc(C(=O)NCCSc2c(C)[nH]c3ccccc23)cc1OCC	56%
Cc1ccc(C)c(-c2nc(Cn3c(=O)cc(-c4ccccc4)c4c(C)nn(C)c43)c(C)o2)c1	130%
COc1cccc(Nc2ccc3cc(S(=O)(=O)N4CCC(C)CC4)ccc3n2)c1	88%
Cc1cc(C)cc(NC(=O)CSc2nc(=O)[nH]c3c2CCC3)c1	112%
COc1ccc(OC)c(CCNC(=O)CCCn2c(=O)c3cccn3c3ccc(F)cc32)c1	88%
O=C(O)c1cc2nc3c(c(C(F)(F)F)n2n1)CCC3	89%
CCN1CCOC(=O)C1CC(=O)Nc1ccc(Br)cc1 (stereo unspecified)	44% (active)
CCOc1ccc(NC(=O)N(Cc2c[nH]c3ccccc23)C2CCCCCC2)cc1	79%

SMILES	survival
COc1cccc(NS(=O)(=O)c2ccc3[nH]cc(C(=O)N(C)C4CCCCC4)c(=O)c3c2)c1	98%
Cc1ccc(-c2noc(-c3nnn(CC(=O)Nc4cc(Cl)ccc4C)c3N)n2)cc1	80%
Cc1ccc(NC(=O)Cn2cc(C(=O)C3CC3)c3ccccc32)cc1	148%
COC(=O)c1c(NC(=O)Cc2cccs2)sc2c1CCCC2	119%
O=S(=O)(Nc1ccc(F)cc1F)c1ccc(Br)s1	22% (active)
O=C(NCc1ccc(Cl)cc1)c1ccc(Cn2c(=O)c3cccn3c3cccnc32)cc1	49%
CCCc1ccc(OCC(=O)Nc2sc(C(=O)OCC)c(C)c2C(=O)OCC)cc1	82%
CCCN(CCC)C(=O)Cn1nnc2sc(-c3ccccc3)cc2c1=O	70%
CC1=C(C(=O)Nc2cccc(C(F)(F)F)c2)C2(CCCCCC2)OC1=O	32% (active)
COc1ccc(Nc2ncc(C(=O)N3CCN(c4cccc(Cl)c4)CC3)c3ccccc23)cc1	62%
COc1ccc(Cl)c(Cn2c(NCCN)nc3c2c(=O)n(C)c(=O)n3C)c1	56% (active)
CCCCn1cnc2cc(NCc3ccc(OCC)cc3)ccc21	11% (active)
Cc1cc(Cl)ccc1NC(=O)CN(c1ccccc1Br)S(C)(=O)=O	55%
COC(=O)c1sccc1S(=O)(=O)N(CC(=O)Nc1c(C)cccc1C)c1ccc(C)c(C)c1	94%
CCN(c1cccc(C)c1)S(=O)(=O)c1nnc(NC(=O)c2cccs2)s1	21% (active)
Cc1ccc2c(c1)c1c(c(=O)n(-c3ccccc3C)c(=O)n1Cc1ccccc1F)n2C	73%
COc1ccccc1NC(=O)COc1ccc(-c2nn(C)c(=O)c3ccccc23)cc1	37% (active)
c1ccc(Cc2[nH]nc3ccccc23)cc1	89%
O=c1oc2ccccc2cc1-c1nc(-c2cccc(Cl)c2)cs1	102%
CCCSc1ncc(Cl)c(C(=O)N(Cc2ccccc2)c2ccc(OC)cc2)n1	45% (active)
O=C(CCSCc1ccccc1Cl)NCCc1ccccc1	71%
Cc1nn2c(=O)cc(COC(=O)COc3ccccc3C)nc2s1	101%
CSc1nnc2n(-c3cccc(C)c3)c(=O)c3c4c(sc3n12)CCCC4	66%
